# Compound activity as filed in PubChem.
# Compounds with a hit are over-represented: about 11% of the library has one in this group of screens.
# Autophagy HCS: autophagy modulators in MEF cells, primary screen, imaging, high-content, MEF GFP-LC3; MEF GFP-LC3 puncta imaging; test concentration mostly 10 µM; AID 463193, 2010; 190,000 tested, 0.98% active; calls only at 10 µM (by protocol);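 active = percentage of spot-positive cells more than 3 SD above its plate mean, without a fluorescence outlier flag or 80% toxicity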;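 note: spot-positive cell cutoff set from DMSO-treated cells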
# Insulin prom inh: inhibitors of insulin promoter-driven GFP, primary screen, imaging, TRM-6 cells (human fetal islet line), eGFP reporter, cell count | AID 1273, 2008 | inhibition, % at 2 µM | 130,000 tested, 0.9% active | reporter expression induced with tamoxifen;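 active = inhibition above the mean plus 3 SD, with well images judged a real hit on visual review, cut at about 60% in these data, passing the limit was not always enough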
# Ins promoter up: insulin promoter activators in MIN6 cells, imaging, high-content screening, mouse beta cells; MIN6 insulin promoter-GFP reporter; hits give high values; z-score at 5 µM; 190,000 tested, 0.3% active; AID 1625, 2009;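 active = z-score above 3 at 5 µM with at least 500 cells counted in the well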
# WT yeast gro inh: growth inhibition of WT strain, primary screen, mitochondrial fusion inhibitor project, WT and mutant strains, chemical genetic; AID 1362, 2008; mitochondrial fusion phenotypic screen; inhibition, % at 10 µM; 190,000 tested, 2.1% active; in the data active = inhibition above about 58%; tested in S. cerevisiae
# Lmaj promast: Leishmania major promastigote growth inhibition, primary screen | Leishmania major promastigotes, resazurin fluorescence viability | inhibition, % at 10 µM | 200,000 tested, 9% active; in the data active = inhibition above about 50%;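 note: promastigotes grown with compound for 44 hours at 28 °C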
# * marks the source's active call; other numbers are inactive results; i = inactive; · = not tested or not shown; + = active, no number.
SMILES,Autophagy HCS,Insulin prom inh,Ins promoter up,WT yeast gro inh,Lmaj promast
Cc1cc(/C=C2/NC(=O)N(c3ccccc3)C2=O)c(C)n1C(C)C,i,·,-0.08,1.7,-4.4
Clc1cccc(NCc2nnc(SCc3ccc(Cl)cc3Cl)o2)c1,i,16.3,0.35,62.0*,-5.5
N#CC1=C2SCC(O)(c3ccccc3)N2C(=O)CC1c1ccccc1F (stereo unspecified),i,-233.3,-0.02,14.6,98.8*
Cc1nc(C)c(C(=O)NCCC(c2ccccc2)c2ccccc2)o1,i,-69.2,·,-0.3,-2.4
O=C(CN1C(=O)NC2(CCCCCCC2)C1=O)NCc1cccs1,i,·,0.34,-1.4,-2.3
c1ccc(N2CCN(c3ccccc3)C2c2cccnc2)cc1,i,53.5,·,11.4,91.7*
Cc1cc(N)n2ncc(-c3ccc(Cl)cc3)c2n1,i,32.4,-0.55,21.8,55.2*
CC(=O)c1cc2c(cc1NS(=O)(=O)c1ccccc1F)OCO2,i,·,2.05,-17.3,-2.7
CCc1ccc2c(c1)cc(CN(C(=S)Nc1ccc(Cl)cc1)C1CC1)c1nnnn12,+,·,0.54,48.7,8.6
Cc1ccc(NS(=O)(=O)c2cc(C(=O)Nc3cccc([N+](=O)[O-])c3)ccc2C)cc1,i,3.3,-0.03,64.2*,66.8*
CCN(c1ccccc1)S(=O)(=O)c1ccc(OC)c(NC(=O)CN(C)C)c1,i,·,0.06,-7.2,16.0
COC(=O)c1sccc1-c1ccc(/C=N/OC(=O)c2cccs2)o1,·,·,0.17,·,·
Cc1ccc2nc(-c3ccccn3)c(NC3CCCC3)n2c1,i,14.3,-2.52,73.7*,100.1*
O=C(CCN1C(=O)C2C3CCC(C3)C2C1=O)Nc1ccc(Br)cc1 (stereo unspecified),i,-16.2,0.23,3.5,60.1*
c1ccc(Cn2cc(CN3CCCO3)c(-c3ccc4c(c3)OCO4)n2)cc1,i,·,-0.65,2.7,-0.4
CCc1c(C)nc(Nc2nc(C)c3ccc(OC)cc3n2)[nH]c1=O,i,51.6,-0.54,62.4*,94.1*
NC(=O)Cc1nc2scc(-c3ccccc3)c2c(=O)[nH]1,i,·,0.2,0.8,0.4
O=C(NCc1ccncc1)Nc1ccccc1F,i,-30.0,·,-19.6,-2.8
CC1=NC(Nc2nc(C)c3ccccc3n2)=NC(C)(C)C1,i,2.8,-0.74,23.7,98.3*
CCOc1cc(CNC2CCCC2)c(Cl)cc1OCC(=O)Nc1ccccc1,i,·,-0.56,19.7,89.2*
Cc1cc2nccc(-c3ccc(Cl)c([N+](=O)[O-])c3)n2n1,i,-11.1,0.04,2.9,0.2
COC(=O)c1oc2c(c1C)C(=O)CC(C)(C)C2,i,·,0.35,-2.9,-6.3
O=[N+]([O-])c1cccc(/C=N/NC2=NS(=O)(=O)c3ccccc32)c1,i,30.0,-1.12,-33.0,-5.2
COc1ccc(-c2cc(C(F)(F)F)nc(S(C)(=O)=O)n2)cc1,i,2.9,-0.47,-11.8,100.4*
CCC(C)NCC(O)COCc1ccc(Cl)cc1 (stereo unspecified),i,42.9,0.36,-12.1,59.6*
SMILES,Autophagy HCS,Insulin prom inh,Ins promoter up,WT yeast gro inh,Lmaj promast
Cc1ccc(/C=C/C2=NN(Cc3ccccc3Cl)C(=O)CC2)cc1,i,·,0.65,59.3*,-0.9
O=C(O)c1ccccc1/C=N/Nc1ccc(S(=O)(=O)N2CCCC2)cc1[N+](=O)[O-],·,·,0.35,·,·
CCC(c1nnnn1Cc1ccccc1)N1CCN(c2ccccc2)CC1 (stereo unspecified),i,50.0,·,9.2,38.3
Cc1nc(CSc2ccccc2)cc(=O)[nH]1,i,27.3,0.06,11.3,-8.0
CCn1c2c(c(=N)c3c1CCC3)CCCC2,·,·,0.26,·,·
CCN(CC(=O)Nc1ccc([N+](=O)[O-])cc1OC)CC(=O)NC(C)(C)C,i,-25.9,1.13,11.4,71.0*
CC(C)Oc1cccc(C(=O)C2CCCN(Cc3cccn3-c3ccccn3)C2)c1 (stereo unspecified),i,·,-3.37,5.9,97.6*
C=C(C)Cn1cnc2cc(C)c(C)cc21,i,·,-1.35,4.7,1.8
c1ccc(N2CCN(c3nnnn3-c3ccccc3)CC2)cc1,i,-4.3,0.39,17.7,15.3
CCOC(=O)C1CCN(Cc2ccc(F)cc2F)CC1,i,-33.3,-0.54,-0.4,89.4*
C=CCc1cccc([C@@H]2[C@@H](C)CC[C@H]3C(=O)N4[C@@H](c5cc(OC)c(OC)c(OC)c5)c5[nH]c6ccccc6c5C[C@H]4C(=O)N23)c1,i,-52.4,0.13,0.3,18.8
